Data: PubChem BioAssay (NCATS)
Several values for one entry are separate records, joined by “and”; a condition that tells them apart may be missing. Equal values may be shown once. Records with an inconclusive call do not appear. Activity calls are given as the source filed them. Unless noted, calls come from the whole dose curve; as a rule, active = well fitted curve in the direction sought with a large enough effect; inconclusive = small, poorly fitted or top-dose-only effect, or another doubt; inactive = no such curve, though single readings can be large; an effect the other way counts as inactive or inconclusive.

Assays:
[1] = Cell Viability - HUV-EC-C (AID 542);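 note: cells exposed to compound for 40 hours; % is set by controls: 0 for no effect and ±100 for the full control effect; nearly all actives have a fitted effect of over 35% in size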
Method in brief: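 Decrease in cellular ATP, quantified by luciferase luminescence, reflects toxicity in normal human vascular endothelial HUV-EC-C cells given compound for 40 hr in complete culture medium. Values are AC50s from concentration-response curves.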

[2] = Cellular Toxicity (caspase-3) HepG2 (AID 654);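 note: cells exposed to compound for 16 hours before reading; 0% = DMSO alone and 100% = caspase signal from 100 µM tamoxifen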
Method in brief: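 qHTS, HepG2, 1500 cells/well, complete medium; cpd 16 h 37 °C; Caspase-Glo 3/7, 20 min RT; lum. Norm: DMSO vs 100 uM tamoxifen; AC50 Hill fit.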

[3] = Cellular Toxicity (caspase-3) MRC-5 (AID 659);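 note: 0% = DMSO basal and 100% = 10 µM staurosporine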
Method in brief: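 Concentration-dependent caspase 3/7 activation is measured in human normal lung fibroblasts (MRC-5) following 16-hour treatment. AC50 values come from standard Hill-equation modeling of luminescence normalized to DMSO and 10 uM staurosporine.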

[4] = Cellular Toxicity (caspase-3) Mesangial (AID 660);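 note: combined caspase 3 and 7 activity read by Caspase-Glo luminescence; cells exposed to compound for 16 h before the caspase read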
Method in brief: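 Concentration-response qHTS: compound-induced rise in caspase 3/7 luminescence in human mesangial cells after 16 h, normalized to DMSO and 100 uM tamoxifen controls.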

[5] = Cellular Toxicity (caspase-3) Hek293 (AID 664); conditions: HEK293 caspase-3 activation, DMSO = 0%, 100 µM tamoxifen = 100%; at 92.2 µM (top of the series);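 note: cells exposed to compound for 16 h at 37 °C before readout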
Method in brief: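 Activation of caspase-3/7 is measured as increased luminescence from cleaved peptide-aminoluciferin substrate in HEK293 cells treated 16 hours at 37 °C. AC50 values come from Hill-equation fits of concentration-response data.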

[6] = MultiTox-Fluor Cytotoxicity Assay - LYMP1-002 - Live Cells (AID 955);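 note: cells exposed to compound for 16 hours; % is set by controls: 0 for no effect and ±100 for the full control effect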
Method in brief: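 Cytotoxicity in the human lymphoblastoid line LYMP1-002 is measured as loss of live-cell protease activity after 16 h treatment in complete culture medium. AC50 is derived from Hill-equation fits of qHTS concentration-response data.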

[7] = Cell Viability - LYMP2-004 (AID 966);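 note: plate controls were DMSO only for no effect and tetraoctylammonium bromide control for full effect; nearly all actives have a fitted effect of over 65% in size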
Method in brief: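 Acute toxicity is scored as a concentration-dependent drop in intracellular ATP, quantified by luciferase luminescence, in human lymphoblastoid cells exposed to compound for 24 hr. AC50 derives from Hill-equation modelling.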

[8] = Cell Viability - LYMP2-009 (AID 968);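 note: cells exposed to compound for 24 h at 37 °C; 0% = DMSO alone and the full-kill end = tetraoctylammonium bromide at 92 µM; nearly all actives have a fitted effect of over 55% in size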
[9] = Cell Viability - LYMP2-026 (AID 989);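 note: cells exposed to compound for 24 h at 37 °C; % is set by controls: 0 for no effect and ±100 for the full control effect; nearly all actives have a fitted effect of over 50% in size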
Method in brief: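 Concentration-dependent loss of intracellular ATP in human lymphoblastoid cells after 24 hr at 37 C, quantified by luciferase luminescence. AC50 derived from standard Hill equation.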

[10] = qHTS assay for small molecule activators of the p53 signaling pathway (AID 651743; active = well fitted activation curve with a large enough effect in the signal ratio, not every such curve was filed as active; the % refers to the signal ratio; note: % of control where 0% means no effect); conditions: HCT-116 p53RE-bla, beta-lactamase FRET ratio, 16 h; activation: stronger effect = higher value
Method in brief: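 Screen for p53 pathway agonists uses stably transfected p53RE-bla HCT-116 cells, 4,000 per well, treated 16 h at 37 C with compounds in DMSO.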

[11] = qHTS assay for small molecule disruptors of the mitochondrial membrane potential - 1 hr assay (AID 651754; calls by dose curve; note: % is set by controls: 0 for no effect and ±100 for the full control effect; nearly all actives have a fitted effect of over 35% in size)
Method in brief: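 Steps: seed HepG2 cells and let attach overnight; pin-transfer compound or vehicle; incubate 1 hr at 37C; add Mito-MPS dye for 30 min; read two-channel fluorescence for monomer and aggregate forms.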

[12] = Cellular Toxicity (caspase-3) NIH 3T3 (AID 666);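 note: caspase signal read after 16 h compound exposure; 0% = DMSO basal and 100% = 100 µM tamoxifen stimulation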
Method in brief: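 Concentration-response qHTS in NIH 3T3 mouse fibroblasts scores caspase-3/7 activation as rising luminescence after 16 hr compound exposure. Signals are scaled between DMSO-only and 100 uM tamoxifen.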

[13] = Cell Viability - LYMP2-011 (AID 969);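 note: 0% = DMSO only and full inhibition = 92 µM tetraoctylammonium bromide; nearly all actives have a fitted effect of over 60% in size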
Method in brief: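 Acute toxicity is scored as a concentration-dependent drop in intracellular ATP of a human lymphoblastoid line after 24 hr treatment. Values are AC50s modeled with the Hill equation.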

[14] = Cell Viability - LYMP2-017 (AID 972);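 note: cells exposed to compound for 24 hours at 37 °C; % is set by controls: 0 for no effect and ±100 for the full control effect; nearly all actives have a fitted effect of over 55% in size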
Method in brief: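 Steps: plate 2500 lymphoblastoid cells per well; incubate 5 hr at 37 C; add compound across a concentration series and incubate 24 hr at 37 C; add CellTiter-Glo and read luminescence after 30 min at room temperature; fit Hill curves for AC50.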

[15] = target: Nuclear receptor ROR-gamma (Homo sapiens) (UniProt P51449); experiment: qHTS assay for small molecule antagonists of the retinoid-related orphan receptor gamma (ROR-gamma) signaling pathway (AID 651802);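 note: CHO cells with doxycycline-induced ROR-gamma expression; luciferase reporter luminescence driven by ROR response element; % is set by controls: 0 for no effect and ±100 for the full control effect; nearly all actives have a fitted effect of over 60% in size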
Chain of Nuclear receptor ROR-gamma (Homo sapiens) (P51449 whole entry, looked up): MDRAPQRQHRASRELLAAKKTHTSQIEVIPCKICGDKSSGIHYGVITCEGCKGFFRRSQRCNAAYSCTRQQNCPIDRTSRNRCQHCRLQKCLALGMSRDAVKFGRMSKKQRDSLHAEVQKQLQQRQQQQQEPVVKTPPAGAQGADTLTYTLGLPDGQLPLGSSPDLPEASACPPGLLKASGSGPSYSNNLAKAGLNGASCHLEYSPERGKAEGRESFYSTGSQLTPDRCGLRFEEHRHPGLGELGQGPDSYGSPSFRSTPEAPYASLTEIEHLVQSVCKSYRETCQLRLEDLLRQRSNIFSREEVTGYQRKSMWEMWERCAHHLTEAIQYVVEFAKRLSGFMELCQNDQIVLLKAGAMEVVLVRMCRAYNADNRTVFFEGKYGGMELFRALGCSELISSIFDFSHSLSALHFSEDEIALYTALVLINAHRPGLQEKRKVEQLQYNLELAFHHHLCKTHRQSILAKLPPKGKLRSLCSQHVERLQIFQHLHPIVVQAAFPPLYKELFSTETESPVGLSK
Method in brief: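 Antagonism is scored as a fall in luminescence from a RORE-luciferase reporter in CHO cells expressing ROR under a TET-inducible promoter, measured 16hr after doxycycline induction in the presence of compound.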

[16] = qHTS assay for small molecule agonists of the antioxidant response element (ARE) signaling pathway measured by Nrf2-dependant transcriptional activity (AID 720636; active = well fitted curve in the direction sought with a large enough effect in the repeat runs; an effect the other way counts as inactive or inconclusive;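 note: HepG2 cells with an ARE-driven luciferase reporter; % of control where 0% means no effect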)
Method in brief: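 Attachment 6 hr at 37 C, then compound versus DMSO vehicle for 16 hr in ARE-luc HepG2 cells (1% dialyzed FBS); luminescence recorded 30 min after ONE-Glo addition at room temperature.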

[17] = qHTS assay for small molecule agonists of the antioxidant response element (ARE) signaling pathway measured by Nrf2-dependant transcriptional activity - cell viability counter screen (AID 720653; active = well fitted curve in the direction sought with a large enough effect in the repeat runs; an effect the other way counts as inactive or inconclusive; note: % is set by controls: 0 for no effect and ±100 for the full control effect); conditions: ARE-bla HepG2 viability, CellTiter-Glo ATP luminescence, 16 h; stronger effect = lower value
Method in brief: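 Cytotoxicity counter screen: intracellular ATP quantified by CellTiter-Glo luminescence in the same ARE-bla HepG2 plates, after 16 h compound exposure and a 2 h beta-lactamase substrate step.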

[18] = Cell Viability - LYMP2-025 (AID 976);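 note: cells exposed to compound for 24 h at 37 °C; plate controls were DMSO only for no effect and tetraoctylammonium bromide control for full effect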
Method in brief: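 In qHTS format, LYMP2-025 lymphoblastoid cells in complete culture medium received compound for 24 hr; ATP-based CellTiter-Glo signal gave viability, with AC50 derived by Hill equation.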

[19] = target: Vitamin D3 receptor (Homo sapiens) (UniProt P11473); experiment: qHTS assay for small molecule agonists of vitamin D receptor signaling (AID 588543; calls by dose curve;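 note: 0% = DMSO basal and 100% = reference agonist control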)
Chain of Vitamin D3 receptor (Homo sapiens) (P11473 whole entry, looked up): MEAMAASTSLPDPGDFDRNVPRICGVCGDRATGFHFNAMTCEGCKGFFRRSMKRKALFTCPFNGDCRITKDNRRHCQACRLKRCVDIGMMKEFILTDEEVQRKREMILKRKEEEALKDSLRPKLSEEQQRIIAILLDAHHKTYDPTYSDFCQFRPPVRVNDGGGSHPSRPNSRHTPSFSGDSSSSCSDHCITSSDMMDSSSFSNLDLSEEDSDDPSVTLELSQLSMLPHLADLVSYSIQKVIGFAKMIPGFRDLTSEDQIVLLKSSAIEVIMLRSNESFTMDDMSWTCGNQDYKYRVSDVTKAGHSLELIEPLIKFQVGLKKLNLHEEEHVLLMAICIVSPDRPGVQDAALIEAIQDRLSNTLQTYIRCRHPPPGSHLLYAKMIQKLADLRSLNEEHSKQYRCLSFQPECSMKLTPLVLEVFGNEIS
Method in brief: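 Reporter cells (HEK293T, VDR-UAS-bla) were seeded in medium with 2% charcoal-stripped serum and incubated 5 h, then compounds in concentration series were added for 16 h at 37 °C. Stimulation was scaled between DMSO basal and 50 nM 1α,25-dihydroxyvitamin D3.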

[20] = Cell Viability - LYMP1-003 - Assay at 40 hr (AID 964); note: % is set by controls: 0 for no effect and ±100 for the full control effect; nearly all actives have a fitted effect of over 60% in size
Method in brief: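 This qHTS cytotoxicity screen treats human lymphoblastoid cells (LYMP1-003) with compounds for 40 hr and quantifies cellular ATP via luciferase luminescence.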

CCOC(=O)CC(SP(=O)(OC)OC)C(=O)OCC (centres undefined)
inactive: Potency [1] | outcome [2] | outcome [3] | outcome [4] | caspase-3 activation [5] 1.27% | outcome [6] | Potency [7] | Potency [8] | Potency [9] | activation [10] -0.7% and -2.82% | Potency [11]

CCCCOC(C)=O
inactive: Potency [1] | outcome [3] | outcome [4] | Potency [12] | outcome [6] | Potency [7] | Potency [8] | Potency [13] | Potency [14] | Potency [9] | activation [10] -4.75% | Potency [11] | Potency [15] | Potency [16] | max response [17] 10.3%

Nc1ncc([N+](=O)[O-])s1
inactive: Potency [1] | outcome [3] | caspase-3 activation [5] -1.64% | Potency [12] | outcome [6] | Potency [8] | Potency [13] | Potency [14] | Potency [18] | Potency [9] | outcome [19] | activation [10] -4.14% | Potency [15] | Potency [16] | max response [17] 0.285%

O=[N+]([O-])c1ccccc1-c1ccccc1
inactive: Potency [1] | outcome [2] | outcome [3] | outcome [4] | caspase-3 activation [5] -1.39% | Potency [12] | Potency [20] | Potency [8] | Potency [13] | Potency [14] | Potency [9] | activation [10] -1.36% | Potency [11] | Potency [15] | Potency [16] | max response [17] 1.78%

CCC/C=N/O
inactive: Potency [1] | outcome [2] | outcome [4] | caspase-3 activation [5] -0.0645% | Potency [12] | outcome [6] | Potency [20] | Potency [7] | Potency [8] | Potency [13] | Potency [14] | Potency [18] | Potency [9] | outcome [19] | activation [10] 2.09% | Potency [11] | Potency [15] | max response [17] -12.8%

CCOC(=O)CBr
inactive: Potency [1] | outcome [2] | outcome [4] | Potency [12] | outcome [6] | Potency [20] | Potency [7] | Potency [13] | Potency [14] | Potency [18] | Potency [9] | outcome [19] | activation [10] -2.17% | Potency [11] | Potency [15] | Potency [16] | max response [17] 1.03%

Nc1ccc(-c2ccc(N)cc2)cc1
inactive: Potency [1] | outcome [2] | outcome [3] | outcome [4] | caspase-3 activation [5] 0.43% | outcome [6] | Potency [20] | Potency [8] | Potency [13] | Potency [18] | outcome [19] | activation [10] -1.06% | Potency [15] | Potency [16] | max response [17] -3.71%

OCCBr
inactive: Potency [1] | outcome [2] | outcome [3] | caspase-3 activation [5] 0.017% | Potency [12] | outcome [6] | Potency [7] | Potency [8] | Potency [13] | Potency [14] | Potency [18] | Potency [9] | outcome [19] | Potency [11] | Potency [15] | Potency [16] | max response [17] 1.65%
